A selection: hits, their analogues and other compounds. The true share with any hit is near 12%.
BAZ2B block: qHTS Assay for Inhibitors of BAZ2B | 360,000 compounds, 4.4% hits | AlphaScreen BAZ2B-H3K14Ac peptide displacement | Potency, µM (series often up to 114 µM), usual class: inhibitors | AID 504333, 2011; note: nearly all actives have a fitted effect of over 60% in size
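Protein-peptide AlphaScreen: BAZ2B 50 nM, b-H3K14Ac 50 nM, 1x PBS pH 7.4 + 0.01% Tween-20. Preincubation 30 min RT; cpd 30 min RT (top 110 uM); beads 20 min RT, light-protected.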
G9a block: qHTS Assay for Inhibitors of Histone Lysine Methyltransferase G9a | Histone-lysine N-methyltransferase EHMT2 (Homo sapiens), Q96KQ7 | G9a H3K9 monomethylation, AlphaScreen, 2 h | Potency, µM (highest dose often 102 µM), usual class: inhibitors | 350,000 compounds, 8.8% hits; note: nearly all actives have a fitted effect of over 75% in size
Target sequence (Q96KQ7 913-1193 limits assumed): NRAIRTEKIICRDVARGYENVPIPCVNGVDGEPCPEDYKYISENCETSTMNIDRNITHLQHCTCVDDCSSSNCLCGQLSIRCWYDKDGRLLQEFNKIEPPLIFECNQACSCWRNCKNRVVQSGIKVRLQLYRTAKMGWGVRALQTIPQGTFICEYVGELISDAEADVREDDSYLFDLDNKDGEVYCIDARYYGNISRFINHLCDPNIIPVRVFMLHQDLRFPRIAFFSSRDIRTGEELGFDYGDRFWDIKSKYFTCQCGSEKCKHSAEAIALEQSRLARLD
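Methyltransferase reactions run at room temperature for 2 h (20 nM enzyme, 500 nM biotin-H3K9 peptide, 20 uM SAM) after a 15 min compound preincubation; product detected by AlphaScreen beads and anti-H3K9me1 antibody.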
L3MBTL1 block: qHTS Assay for the Inhibitors of L3MBTL1; Lethal(3)malignant brain tumor-like protein 1 (Homo sapiens), Q9Y468; AlphaScreen L3MBTL1–H3K9me1 peptide binding; Potency, µM (top dose mostly 57.1 µM), usual class: inhibitors; 230,000 compounds, 0.66% hits; note: nearly all actives have a fitted effect of over 60% in size
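L3MBTL1 50 nM + b-AHA-H3(1-15)K9me1 75 nM, 30 min RT; compound added, 30 min RT; streptavidin donor/Ni-chelate acceptor beads 10 ug/mL each final, 30 min RT dark; AlphaScreen read.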
Sfp PPTase inh: qHTS Assay for Inhibitors of Bacillus subtilis Sfp phosphopantetheinyl transferase (PPTase); 4'-phosphopantetheinyl transferase ffp (Bacillus subtilis), Q9F4F7; Biochemical Sfp PPTase activity, qHTS; Potency, µM, hits mostly inhibitors; 310,000 compounds, 3.5% hits; AID 1490, 2009;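 note: the enzyme is Sfp with the accession as filed and its product quenches rhodamine fluorescence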
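Fluorescence-quenching assay with 15 nM Sfp, 5 uM rhodamine-CoA and 12.5 uM BHQ-2-labelled ybbR peptide in pH 7.6 Hepes/MgCl2 buffer. Enzyme was pre-incubated with compound for 15 min at room temperature. Rate was taken from the 30-min fluorescence change (525/598 nm).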
JMJD2A Tudor: qHTS Assay for Inhibitors of JMJD2A-Tudor Domain. Lysine-specific demethylase 4A (Homo sapiens), O75164. AlphaScreen JMJD2A-Tudor / H3K4me3 peptide binding. Potency, µM (titrated, usually from 114 µM), hits mostly inhibitors. 390,000 compounds, 4.4% hits. AID 504339, 2011; note: nearly all actives have a fitted effect of over 50% in size
HP1b binding inh: HTS for Inhibitors of HP1-beta Chromodomain Interactions with Methylated Histone Tails; Chromobox protein homolog 1 (Homo sapiens), P83916; AlphaScreen HP1-beta / biotin-H3K9me3 peptide binding; Potency, µM (top dose mostly 114 µM), most hits filed as inhibitors; 390,000 compounds, 0.56% hits; AID 540317, 2011; note: nearly all actives have a fitted effect of over 70% in size
Target sequence (P83916 whole entry, looked up): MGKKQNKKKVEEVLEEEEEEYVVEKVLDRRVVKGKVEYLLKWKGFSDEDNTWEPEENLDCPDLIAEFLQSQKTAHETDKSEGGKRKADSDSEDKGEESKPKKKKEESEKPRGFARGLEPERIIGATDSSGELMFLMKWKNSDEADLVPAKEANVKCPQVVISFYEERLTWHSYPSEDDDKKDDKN
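HP1-beta protein (50 nM final) preincubated 30 min at room temperature with biotinylated H3(1-18)K9me3 peptide (50 nM) in PBS pH 7.4, 0.01% Tween-20, then compound added for 30 min. AlphaScreen streptavidin donor/nickel chelate acceptor beads (10 ug/mL final), 30 min dark, luminescence read.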
Numbers stand for hits; 0 = inactive; ? = inconclusive; - = no result given; ! = not confirmed by another sample; [ ] = another dose, or the depositor's remark. Calls come from the whole dose curve; as a rule, active = well fitted curve in the direction sought with a large enough effect; inconclusive = small, poorly fitted or top-dose-only effect, or another doubt; inactive = no such curve, though single readings can be large; an effect the other way counts as inactive or inconclusive.

SMILES | BAZ2B block | G9a block | L3MBTL1 block | Sfp PPTase inh | JMJD2A Tudor | HP1b binding inh
CCCC(=O)OCCNc1cc(SCc2ccco2)c2nonc2c1[N+](=O)[O-] | 25µM | 20µM | ? | 11µM | ? | ?
O=C(Cc1cccs1)Nc1nnc(SCC(=O)NC2CCCCC2)s1 | 0 | ? | 0 | 0 | 0 | 0
CC(C)CC(CSc1ccc(Br)cc1)N1CCN(CC(C)C)CCC1=O (stereo not drawn) | - | - | - | 0 | 0 | 0
COc1ccc(C2=NN(C(=O)CCCC(=O)O)C(c3cn(-c4ccccc4)nc3-c3ccccc3)C2)cc1 (stereo not drawn) | 56µM | ? | - | 0 | 56µM | 0
O=C(/C=C/c1ccc(O)c(O)c1)O[C@@H]1C[C@](O)(C(=O)O)C[C@@H](O)[C@H]1O | 0 | 13µM! | 0 | - | 18µM! | 0
CCc1ccccc1NC(=O)c1nnn(CC(=O)Nc2cccc(C)c2)c1N | 0 | 0 | 0 | 0 | 0 | 0
Cc1cccc(-c2nc(CCNC(=O)Cc3ccccc3)cs2)c1 | 0 | 0 | - | - | 0 | 0
COc1ccc(C(=O)c2c(N)c(C(=O)Nc3cccc(OC)c3)c3ccccn23)cc1 | 0 | 28µM | - | - | 0 | 0
COc1ccc(OCc2nnc3n2N=C(c2ccc(C)cc2)CS3)cc1 | 0 | ? | - | 0 | 0 | 0
COc1ccc(NC(=O)CC2C(=O)N(c3ccc(C)cc3)C(=O)N2C2CCCC2)cc1 (stereo not drawn) | 0 | 0 | - | - | 0 | 0
Cc1ccc(NS(=O)(=O)c2c(C)nc3sccn3c2=O)c(C)c1 | 0 | 0 | 0 | 0 | 0 | 0
CCOc1ccc2nc(NC(=O)Nc3ccccc3)sc2c1 | 0 | 0 | - | 0 | 0 | 0
CC1CCC2(CC1)NC(=S)N(c1ccccc1)N2 (stereo not drawn) | 79µM | 6.3µM | - | 56µM | 0 | 0
O=C(CCc1nc2sc3c(c2c(=O)[nH]1)CCCC3)NCCc1ccccc1 | ? | ? | ? | - | 0 | 0
Cc1ccc2c(c1)C(c1ccccc1)N(C(=O)c1ccc3c(c1)OCO3)CC(=O)N2 (stereo not drawn) | 0 | 0 | - | 0 | 0 | 0
CN1CCN(CCCN2c3ccccc3Sc3ccccc32)CC1 | - | 28µM | - | 0 | - | -
O=C(c1c(F)c(F)c(F)c(F)c1F)N1CCc2ccccc21 | - | - | - | - | 56µM | 0
CCn1cc(C(=O)NCCc2ccccc2)c(=O)c2cc(S(=O)(=O)N3CCc4ccccc4C3)ccc21 | - | 0 | - | - | 0 | 0
Cc1c(C(=O)N2CCC(C(=O)Nc3ccc(F)cc3)CC2)sc2nc[nH]c(=O)c12 | 0 | 0 | - | - | 0 | 0
O=C(NCCN1CCOCC1)C1(C(F)(F)F)C/C(=C\CCO)CCCO1 (stereo not drawn) | - | - | - | 0 | 0 | 0
O=C(CCc1nc(-c2ccccc2)no1)Nc1cccnc1 | 0 | 56µM | - | 0 | 0 | 0
CCCCCOc1ccc(C2C(C(=O)c3ccc(C)o3)=C(O)C(=O)N2c2cc(C)on2)cc1 (stereo not drawn) | 0 | 44.7µM | - | 0 | ? | 0
O=c1c(-c2cccs2)nc2cnc(Oc3cccc(Cl)c3)nc2n1C[C@H]1CCCO1 | - | 0[12.7 µM] | - | 0 | - | -
CC[C@H](C)[C@H](NC(=O)[C@H](CC(C)C)NC(=O)[C@@H](N)CO)C(=O)NCC(=O)N[C@@H](CCCCN)C(=O)N[C@H](C(=O)O)C(C)C | - | - | - | 0 | - | -
CC(=O)OCC1(C)CN(c2ccccc2)N(C(C)=O)C1=O (stereo not drawn) | 0 | 25µM | - | 0 | 0 | 0
Oc1c(Br)cc(Br)c2cccnc12 | - | 0[2.33 µM] | - | 0 | 40µM | 0
Cc1cccc(CNC(=O)c2ccc3c(c2)N(C)C(=O)C2CCCCN32)c1 (stereo not drawn) | 0 | 0 | - | - | 0 | 0
CCOC(=O)C1CCN(C(=O)Cn2nc(CC)n3cccc3c2=O)CC1 | 0 | 0 | - | 0 | ? | 0
CCOC(=O)CN1C(=O)S/C(=C/c2ccc3c(c2)n(C)c(=O)n3C)C1=O | 0 | 0 | 0 | 0 | 0 | 0
